# C2C12 statin – suppressors of statin myotoxicity in C2C12 myotubes, primary screen, cell-based, single point, plate reader; C2C12 myotubes + simvastatin, ATP luminescence, 48 h; scaled: DMSO 0, geranylgeraniol control 100; rescue of ATP level, % at 7.49 µM; hit rate 0.78% among 330,000; AID 602340, 2012;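 active = mean ATP rescue above about 67%, or every replicate alone reaching that limit, limit read from the data, passing the limit was not always enough; inconclusive = no clear call, values can overlap the other calls; inactive = mean under the limit and some replicate under it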;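 note: myotubes were challenged with 10 µM simvastatin during compound exposure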
# PvdQ acylase – P. aeruginosa PvdQ acylase inhibitors, primary screen, biochemical, fluorescence, plate reader and imaging, single point; PvdQ acylase [Pseudomonas aeruginosa LESB58]; purified PvdQ acylase; inhibition, % at 10 µM; hit rate 0.063% among 340,000; AID 488965, 2010; in the data active = inhibition above about 30%, passing the limit was not always enough; inconclusive = no clear call, values can overlap the other calls
# miR122 inh – miR-122 Renilla sensor signal increase in Huh7, primary screen, miR-122 inhibitor project, cell-based, single point, plate reader | hit rate 0.3% among 340,000 | Huh7 miR-122 Renilla luciferase sensor, 48 h; neutral wells = 0, positive control = 100 | activation (reporter increase), % at 12.5 µM;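 active = mean replicate activation score at least 90 and every replicate individually at or above 90; inconclusive = only one of the two criteria met; inactive = neither criterion met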;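 note: higher luciferase means less miR-122 activity so hits act as miR-122 inhibitors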
# PGC1a acetyl inh – inhibitors of PGC1a acetylation signal, primary screen, cell-based, U2OS, AlphaScreen, inhibitor mode. AlphaScreen anti-acetyl-lysine; with virally co-expressed GCN5 acetyltransferase. hit rate 0.17% among 350,000. inhibition, % at 15.6 µM;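 active = every replicate shows inhibition of at least 40%; inconclusive = mean inhibition at least 40% but some replicate below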
# DENV2 CPE rescue – inhibitors of DENV2 cytopathic effect, primary screen, cell-based, plate reader, single concentration | DENV2-infected cells, cytopathic effect rescue | CPE inhibition, % at 9.99 µM | hit rate 1.7% among 350,000 | AID 651640, 2012; in the data active = CPE inhibition above about 20%, passing the limit was not always enough; inconclusive = no clear call, values can overlap the other calls; tested in BHK-21 cells
# A number is an active result; 0 = inactive; ? = inconclusive; - = no result given; [ ] = dose if it differs, or a comment. The list is not random: actives were taken first. Their share in the collection is about 2.2%.
SMILES,C2C12 statin,PvdQ acylase,miR122 inh,PGC1a acetyl inh,DENV2 CPE rescue
CCC(=O)N1[C@H](CN(CC)C(=O)c2cccc(F)c2)[C@H](c2ccccc2)[C@@H]1CO,0,-,125[16.7 µM],0,0
O=C(Nc1ccccc1)N1CCCCN2[C@@H](CO)[C@H](c3ccc(C#CC4CC4)cc3)[C@@H]2C1,-,-,0,0,0
COc1ccc(S(=O)(=O)Nc2ccc3c(c2)C(=O)N([C@H](C)CO)C[C@@H](C)[C@H](CN(C)C(=O)C2CCCCC2)OCCCC[C@H](C)O3)cc1,-,-,0,0,0
O=C(C[C@@H]1C=C[C@H](NC(=O)Nc2ccc(C(F)(F)F)cc2)[C@@H](CO)O1)NCCN1CCCC1,0,-,-,0,0
CCC(C(=O)NC1CCCC1)N(C(=O)Cn1nnc(-c2ccc(OC)c(OC)c2)n1)c1cccc(O)c1 (centres undefined),139,0,0,0,0
O=C(CNC(=O)c1ccc(Br)cc1)N/N=C/c1cccnc1,109.1,0,0,0,0
CCC(=O)N1[C@H](CO)[C@@H](c2ccc(-c3cccc(F)c3)cc2)[C@@H]1CN(C)C(C)=O,0,-,0,0,34
Cc1c(C(Nc2ccccn2)c2ccc(Cl)cc2)c(=O)n(-c2ccccc2)n1C (centres undefined),0,0,0,0,-
CCOc1ccc(Br)cc1S(=O)(=O)NC1CCCC1,0,0,92.8,0,0
CCOc1ccc(Nc2ncnc3ccc([N+](=O)[O-])cc23)cc1,-,86.4,-,49.6,0
COc1ccc(-c2nnn(CC(=O)N(c3cccc(O)c3)C(C)C(=O)NC3CCCC3)n2)cc1OC (centres undefined),-,0,-,0,0
O=C(NC1CCCC1)N[C@H]1C=C[C@H](CC(=O)N2CCOCC2)O[C@H]1CO,0,-,0,0,57
CCC(=O)Nc1ccc2c(c1)OC[C@@H](C)N(CC1CCOCC1)C[C@@H](C)[C@@H](OC)CN(C)C2=O,0,-,0,0,0
CC(=O)n1cc([C@H]2C=C(C(=O)Nc3ccccc3)O[C@@H](OCc3ccc(CO)cc3)C2)c2ccccc21,0,0,-,-,-
CN1C(=O)c2cc(NC(=O)c3cnccn3)ccc2OC[C@@H]2O[C@@H](CC(=O)NCC3CCCCC3)CC[C@H]21,0,-,-,-,30
C[C@@H]1CN([C@H](C)CO)S(=O)(=O)c2ccc(C#Cc3ccncc3)cc2O[C@H]1CN(C)C(=O)C1CCOCC1,0,-,0,0,0
O=C(c1ccccc1)N1CC[C@@H]2[C@H](CO)Nc3ccc(C#Cc4ccccc4F)cc3[C@@H]21,0,-,0,0,0
O=C1c2ccccc2C(=O)N1CCCN1C(=O)c2ccccc2C1=O,0,0,0,0,0
C[C@@H]1CN([C@@H](C)CO)C(=O)c2cc(NS(=O)(=O)c3cn(C)cn3)ccc2O[C@@H](C)CCCCO[C@@H]1CN(C)S(=O)(=O)c1cn(C)cn1,-,-,0,0,0
O=C(C[C@H]1C[C@H]2c3cc(NC(=O)Nc4ccccc4F)ccc3O[C@H]2[C@H](CO)O1)NC1CCCC1,0,-,0,0,20.2
C[C@H]1CCCCO[C@H](CN(C)C(=O)Nc2ccc(F)cc2)[C@@H](C)CN([C@@H](C)CO)C(=O)c2cc(NS(=O)(=O)c3ccccc3)ccc2O1,-,-,0,0,53
CCOc1c2ccc(C(=O)NCc3ccc(C(F)(F)F)cc3C(F)(F)F)cc2nn1C,0,0,0,0,0
Cc1cccc(N2CCN(C(=O)C3CCN(S(=O)(=O)c4c(C)noc4C)CC3)CC2)c1C,0,0,0,0,0
C[C@H]1CN([C@@H](C)CO)C(=O)Cc2cc(NC(=O)CCCCCC(=O)Nc3ccccc3N)ccc2O[C@H]1CN(C)CC1CCCCC1,147,-,0,0,0
CC(C)c1ccc(N(CC(=O)NCCc2ccccc2)C(=O)c2csnn2)cc1,80.7,0,0,0,0
SMILES,C2C12 statin,PvdQ acylase,miR122 inh,PGC1a acetyl inh,DENV2 CPE rescue
O=C(Nc1ccccc1)N1CCCCN2[C@H](C1)[C@H](c1ccc(-c3ccncc3)cc1)[C@@H]2CO,0,-,0,0,0
COc1ccc(NC(=O)N(C)C[C@@H]2Oc3ccc(NS(=O)(=O)c4c(C)noc4C)cc3CC(=O)N([C@@H](C)CO)C[C@@H]2C)cc1,0,-,0,0,0
O=C([C@@H]1[C@@H](CO)[C@@H]2Cn3c(ccc(C4=CCCCC4)c3=O)[C@H]1N2)N1CCCCC1,0,-,-,-,35
C[C@H](CO)N1C[C@H](C)[C@H](CN(C)C(=O)Nc2ccc(F)cc2)Oc2ccc(NC(=O)C3CC3)cc2CC1=O,0,-,0,-,0
O=C(NCC1CC1)C1(S(=O)(=O)c2ccccc2)CC=CC1,0,0,0,0,21
C[C@H]1CN([C@@H](C)CO)C(=O)c2cc(-c3ccc(C#N)cc3)cnc2O[C@@H]1CN(C)C(=O)CC1CC1,0,-,0,-,0
CC(C)n1cc(/C=C2\NC(=O)N(c3cccc(Cl)c3)C2=O)c2ccccc21,115,0,0,0,-
CCN(c1ccccc1)S(=O)(=O)c1ccc(C(=O)N2CCN(c3ccccc3F)CC2)cc1,0,-,0,-,53
C[C@@H]1CN([C@@H](C)CO)C(=O)Cc2cc(NC(=O)Nc3ccc(F)cc3)ccc2O[C@@H]1CN(C)Cc1ccc(Cl)c(Cl)c1,108,0,0,0,0
CS(=O)(=O)N1[C@@H]2c3ccc(-c4ccc(F)cc4)c(=O)n3C[C@H]1[C@H](CO)[C@H]2C(=O)N1CCOCC1,0,-,-,-,115
COc1ccc(CN(C)C[C@@H]2OCCCC[C@@H](C)Oc3ccc(NS(=O)(=O)c4ccc(Cl)cc4)cc3C(=O)N([C@H](C)CO)C[C@H]2C)cc1,-,-,0,0,70
CO[C@H]1CN(C)C(=O)c2ccc(NS(=O)(=O)c3ccc(Oc4ccccc4)cc3)cc2OC[C@H](C)NC[C@H]1C,0,-,-,0,22
CC(C)C[C@@H](COCc1ccc(Cl)cc1)N1CCN(C(=O)c2ccc(C(F)(F)F)cc2)CCC1=O,-,-,-,-,0
COc1ccc(C2/C(=C(/O)c3ccccc3)C(=O)C(=O)N2CCO)cc1 (centres undefined),87.2,0,0,0,-
Cc1ccc(S(=O)(=O)N2C[C@@H](O)COC[C@H]3O[C@H](CC(=O)NCCN4CCCCC4)CC[C@@H]32)cc1,0,-,0,0,0
COc1ccc(C[C@@H]2OC3(C=CC(=O)C=C3)O[C@H]2Cc2ccc(OC)cc2)cc1,0,0,0,90,-
Cc1noc(C)c1NC(=O)Nc1ccc2c(c1)C(=O)N([C@H](C)CO)C[C@H](C)[C@H](CN(C)Cc1ccc(C(=O)Nc3ccccc3N)cc1)O2,0,-,0,0,22
C[C@@H]1CN([C@H](C)CO)C(=O)Cc2cc(NC(=O)Nc3ccc4c(c3)OCO4)ccc2O[C@H]1CN(C)CC1CCCCC1,0,-,0,0,0
C[C@@H]1CN([C@H](C)CO)C(=O)Cc2cc(NC(=O)CCCCCC(=O)Nc3ccccc3N)ccc2O[C@H]1CN(C)Cc1ccc(C(F)(F)F)cc1,?,-,0,0,0
CCCC#Cc1ccc2c(c1)O[C@H](CN(C)CC1CCOCC1)[C@@H](C)CN([C@H](C)CO)S2(=O)=O,0,-,0,0,0
O=C(C[C@H]1C=C[C@@H](NC(=O)C2CCC2)[C@@H](CO)O1)NC1CCC1,0,-,0,0,0

# Bioassay records as filed in PubChem.
